# Data published in PubChem BioAssay AID488841 (Sanford-Burnham Center for Chemical Genomics, 2010).
# Screen size: about 1,400 compounds; about 380 (27%) were called active.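 Rule for the calls: active = mean inhibition above 50% across duplicate retests at 10 µM; inactive = the rest.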 This is one part of the list.
# Assay: inhibition of NALP1/ASC/caspase-1 reporter signal in yeast, confirmation, NALP1 inhibitor project, S. cerevisiae, luminescence, single concentration (AID 488841);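 note: plate controls were DMSO in galactose medium for no effect and cells in plain SD medium for full effect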
# Conditions: S. cerevisiae NALP1/ASC/Caspase-1 reporter, beta-gal luminescence; at 10 µM; active compounds read high
row,Compound,inhibition
1,Nc1c2c(nc3sc4c(c13)CCCCC4)CCCCC2,40.6% (inactive)
2,CC1CCN(CCOc2ccc(OCc3ccccc3)cc2)CC1,48.1% (inactive)
3,Cc1ccc(NC(=O)N2CCc3ccccc3C2)cc1,64.8% (active)
4,CN1CCc2cccc3c2[C@H]1Cc1ccc(O)c(O)c1-3,42.5% (inactive)
5,c1cc2c3c(cccc3c1)NC1(CCCCCC1)N2,13.9% (inactive)
6,O=C(Nc1cccc(O)c1)c1noc2c1CCc1ccccc1-2,75.4% (active)
7,CCC(=O)N1CCc2cc(S(=O)(=O)N3CCc4ccccc43)ccc21,10.5% (inactive)
8,Cc1cc(/C=C2/SC(=S)N(c3ccc([N+](=O)[O-])cc3)C2=O)c(C)n1-c1cccnc1,34.9% (inactive)
9,O=C(NCC1CCCO1)C(c1cccs1)N(Cc1cccs1)C(=O)Cn1nnc(-c2cccs2)n1 (stereo unspecified),28.1% (inactive)
10,CC(C)(C)c1ccc(/C=C/C(=O)c2ccc(NC3=NCCCS3)cc2)cc1,43.9% (inactive)
11,CC(C)NCCOCCOc1ccc(Cl)cc1Br,35.1% (inactive)
12,CC(C)C(C)NC(=O)COc1ccc(S(=O)(=O)N2CCOCC2)cc1[N+](=O)[O-] (stereo unspecified),10.1% (inactive)
13,Nc1ccccc1-c1nc2ccccc2[nH]1,71.9% (active)
14,c1cnc2c(c1)ccc1cccnc12,40.4% (inactive)
15,COc1ccc(/C=N\NC(=O)c2cc(OCC(F)(F)F)ccc2OCC(F)(F)F)cc1,25.5% (inactive)
16,O=C(Cc1coc2cc3c(cc12)CCC3)NCC1(N2CCCCC2)CCCCC1,22.9% (inactive)
17,O=C(C(Cc1ccccc1)n1cccc1)N1CCN(c2ccccc2)CC1 (stereo unspecified),46% (inactive)
18,O=C(Nc1ccc(-c2nc3ccccc3s2)cc1)C1=COCCO1,25.9% (inactive)
19,Nc1c(C(=O)NCc2ccc3c(c2)OCO3)nnn1-c1ccc(OC(F)(F)F)cc1,31.3% (inactive)
20,N/C(Cc1cccs1)=N\OC(=O)COc1ccccc1Cl,45.7% (inactive)
21,CC(C)C(=O)N(Cc1ccccc1)c1ccccn1,19.8% (inactive)
22,CCCc1ccc(-c2c(C)sc(N)c2C#N)cc1,39% (inactive)

row,Compound,inhibition
1,Cc1cccc(/C(N)=N/OC(=O)c2ccc3c(c2)OCO3)c1,54.1% (active)
2,C=CCc1ccc(OCCCOc2ccc(C)cc2OC)c(OC)c1,30.9% (inactive)
3,O=C(/C=C/c1ccccc1)/C=C/c1ccccc1,47.8% (inactive)
4,C/C(=N/N=C1\SCC(=O)N1c1ccccc1)c1ccc(C)cc1,28.1% (inactive)
5,C/C(=N/NC(=O)c1nnn(-c2nonc2N)c1COc1ccccc1)c1ccc(O)cc1,22.6% (inactive)
6,CC[n+]1c(/C=C2\Sc3ccccc3N2C)ccc2cccc(C)c21,96.8% (active)
7,CCCCNC(=O)Nc1cc(C)on1,23.2% (inactive)
8,CCCc1cc(C(=O)Nc2ccc(F)cc2F)no1,36.5% (inactive)
9,Cc1c(C(=O)NCC2COc3ccccc3O2)oc2ccc(S(=O)(=O)N3CC(C)CC(C)C3)cc12 (stereo unspecified),21.3% (inactive)
10,NC(=O)/C=C\C(=O)Nc1cccc(C(F)(F)F)c1,71.8% (active)
11,COc1cccc(F)c1C(C[N+](=O)[O-])c1c(N)n(C)c(=O)n(C)c1=O (stereo unspecified),89.5% (active)
12,Cc1cc(C)c(S(=O)(=O)Nc2ccc(OCC(=O)O)cc2)c(C)c1,27.6% (inactive)
13,CCNc1c(C(=O)O)ccc2c1C(=O)c1ccccc1C2=O,32.4% (inactive)
14,CNc1ccc(/C=C/C(=O)c2ccc3c(c2)OCCO3)cc1[N+](=O)[O-],52.8% (active)
15,COc1ccc(NCc2ccc([N+](=O)[O-])s2)c(OC)c1,49.1% (inactive)
16,CCCN1CCN(CCCNC(=O)CCNC(=O)Cn2ccc3ccccc3c2=O)CC1,35.5% (inactive)
17,O=C(Nc1nc(-c2ccco2)c(-c2ccco2)s1)C1CCC1,39% (inactive)
18,CC(=O)c1ccc(NC(=O)Nc2ccc(Cl)cc2)cc1,53.4% (active)
19,Cc1cc(Nc2ccccc2)nc2cc(O)ccc12,84.7% (active)
20,COCCCNCCOc1ccc(C(C)(C)c2ccccc2)cc1,57.4% (active)
21,CCOC(=O)c1[nH]c2ccc(Br)cc2c1NC(=O)CCN1CCC(C)CC1,32.4% (inactive)
22,Cc1ccc(/C(COc2ccccc2O)=N\O)cc1,44% (inactive)

row,Compound,inhibition
1,CN(CC(=O)NC(=O)NCc1ccccc1)Cc1cccc(Cl)c1Cl,32.5% (inactive)
2,C=CCNCCOc1ccc(C(C)(C)c2ccccc2)cc1,60.4% (active)
3,CCCCN(C)C(=O)c1nc2ccccn2c1CNCCCn1ncc2ccccc21,16.4% (inactive)
4,CC1CCN(c2nc(NCc3ccco3)nc(N)c2[N+](=O)[O-])CC1,67.3% (active)
5,O=C1CC(c2cccc(Cl)c2)CC(O)=C1C=Nc1cccc(Cl)c1 (stereo unspecified),36.5% (inactive)
6,N/C(Cc1ccc(Cl)cc1Cl)=N\OC(=O)c1cccs1,51.2% (active)
7,O=C1c2ccccc2C(Nc2ccc(Cl)cn2)N1Cc1ccccc1 (stereo unspecified),55.5% (active)
8,c1csc(C2Nc3ccccc3-c3nc4ccccc4n32)c1 (stereo unspecified),31.5% (inactive)
9,c1csc(CNc2nc3ccccc3n2CCN2CCOCC2)c1,33.5% (inactive)
10,COc1ccccc1OCC(=O)NCCSCc1cccc(Cl)c1,59.4% (active)
11,O=C(Cn1c(=O)oc2ccccc21)Nc1ccc(Cl)cc1,33% (inactive)
12,CCCN(CCC)C(=O)Cn1c(=O)n(CCCCC(=O)NCc2ccco2)c(=O)c2ccccc21,29.8% (inactive)
13,COc1ccc(N2CCN(CC(=O)NC(=O)NCc3ccco3)CC2)cc1,28.6% (inactive)
14,O=CC1=C(c2ccccc2)Oc2ccccc2O1,94.8% (active)
15,CCOC(=O)c1nnc(-c2ccc(C)cc2)nc1Sc1ccc(Cl)cc1,10.3% (inactive)
16,CCOC(=O)c1c(-c2cccs2)csc1NC(=O)C(C)(C)C,26.2% (inactive)
17,O=C(Cc1noc2ccccc12)Nc1ccc(Cl)cc1,55.3% (active)
18,CN(C)S(=O)(=O)c1ccc(N2CCCC2)c(C(=O)Nc2nc3ccccc3s2)c1,36.7% (inactive)
19,Cc1ccc(/C=C/C(=O)NCc2ccc3c(c2)OCO3)o1,36% (inactive)
20,CC(C)C(C(=O)O)N1C(=O)/C(=C/c2cccn2C)SC1=S (stereo unspecified),42.4% (inactive)
21,CCOCC(O)CNC(=O)c1ccc(OC2CCN(C(=O)c3cccnc3)CC2)cc1 (stereo unspecified),29.6% (inactive)
22,CCC(C(=O)NCc1ccco1)N(C(=O)CNS(=O)(=O)c1ccccc1)c1ccc(OC)cc1 (stereo unspecified),23.4% (inactive)
